# Measured values from the supplement of paper PMC3545927.
# The list shows a part of the results. No count for the full screen is at hand.
# B1: FS-2988 (peptide)
# chain: CARLKKSQFLAGNASASA
# B2: HC1171 (peptide)
# chain: CAVDGIMHTRAGNASASA
# B3: FS-1739 (peptide)
# chain: CARLHRFWEGAGNASASA
# B4: FS-973 (peptide)
# chain: CAALSRVRRAAGNASASA
# B5: FS-1510 (peptide)
# chain: CAALSRTARAAGNASASA
# B6: HC2563 (peptide)
# chain: CASTPCSAHAAGNASASA
# B7: HC1331 (peptide)
# chain: CASTALAELAAGNASASA
# B8: HC232 (peptide)
# chain: CAPLGGAARAAGNASASA
# B9: FS-1287 (peptide)
# chain: CASTARLARAAGNASASA
# B10: FS-59 (peptide)
# chain: CALTQRTARAAGNASASA
# B11: HC254 (peptide)
# chain: CAVPASAYQVAGNASASA
# B12: HC2185 (peptide)
# chain: CAEVLTSTWVAGNASASA
# B13: FS-198 (peptide)
# chain: CASTARIRRNAGNASASA
# B14: FS-115 (peptide)
# chain: CAALGRKARAAGNASASA
# B15: FS-662 (peptide)
# chain: CAHIARALRNAGNASASA
# B16: FS-294 (peptide)
# chain: CASHSRVRRAAGNASASA
# B17: HC865 (peptide)
# chain: CAALGINAVAAGNASASA
# B18: HC2581 (peptide)
# chain: CASTPCSAHNAGNASASA
# B19: HC1013 (peptide)
# chain: CAFDEMEECSAGNASASA
# B20: FS-1955 (peptide)
# chain: CARHLRSKVTAGNASASA
# B21: FS-439 (peptide)
# chain: CAHIFRKRRPAGNASASA
# B22: FS-2004 (peptide)
# chain: CAREHRSGEPAGNASASA
# B23: FS-2420 (peptide)
# chain: CARHLRSLEPAGNASASA
# B24: FS-711 (peptide)
# chain: CARQERNKRFAGNASASA
# B25: FS-1511 (peptide)
# chain: CAAQAREKRFAGNASASA
# B26: FS-2956 (peptide)
# chain: CARIVRSLMPAGNASASA
# B27: FS-1730 (peptide)
# chain: CARKNRSHIPAGNASASA
# B28: HC2412 (peptide)
# chain: CAEVPCHRPEAGNASASA
# B29: HC2344 (peptide)
# chain: CAEVICHRPSAGNASASA
# B30: HC1825 (peptide)
# chain: CALTPCSGSWAGNASASA
# B31: FS-1715 (peptide)
# chain: CARHLREVGDAGNASASA
# B32: FS-1916 (peptide)
# chain: CARQNRSVRLAGNASASA
# B33: FS-956 (peptide)
# chain: CARQNRWKRQAGNASASA
# B34: FS-3040 (peptide)
# chain: CARQNRGFRAAGNASASA
# B35: FS-493 (peptide)
# chain: CARQNREKRFAGNASASA
# B36: HC1222 (peptide)
# chain: CATELDGVRLAGNASASA
# B37: HC1206 (peptide)
# chain: CAVEIRQVGDAGNASASA
# B38: FS-1714 (peptide)
# chain: CARHKRGRGDAGNASASA
# B39: HC829 (peptide)
# chain: CAETAGARLVAGNASASA
# B40: HC568 (peptide)
# chain: CAAASCGGVVAGNASASA
# B41: HC2081 (peptide)
# chain: CAVVCCSMNYAGNASASA
# B42: HC381 (peptide)
# chain: CALFYHHKFNAGNASASA
# B43: FS-706 (peptide)
# chain: CARHLREKRFAGNASASA
# B44: FS-2939 (peptide)
# chain: CARHLRANMTAGNASASA
# B45: FS-2940 (peptide)
# chain: CARHLRNVYAAGNASASA
# Molecular target: furin, P09958
# Sequence (P09958 whole entry): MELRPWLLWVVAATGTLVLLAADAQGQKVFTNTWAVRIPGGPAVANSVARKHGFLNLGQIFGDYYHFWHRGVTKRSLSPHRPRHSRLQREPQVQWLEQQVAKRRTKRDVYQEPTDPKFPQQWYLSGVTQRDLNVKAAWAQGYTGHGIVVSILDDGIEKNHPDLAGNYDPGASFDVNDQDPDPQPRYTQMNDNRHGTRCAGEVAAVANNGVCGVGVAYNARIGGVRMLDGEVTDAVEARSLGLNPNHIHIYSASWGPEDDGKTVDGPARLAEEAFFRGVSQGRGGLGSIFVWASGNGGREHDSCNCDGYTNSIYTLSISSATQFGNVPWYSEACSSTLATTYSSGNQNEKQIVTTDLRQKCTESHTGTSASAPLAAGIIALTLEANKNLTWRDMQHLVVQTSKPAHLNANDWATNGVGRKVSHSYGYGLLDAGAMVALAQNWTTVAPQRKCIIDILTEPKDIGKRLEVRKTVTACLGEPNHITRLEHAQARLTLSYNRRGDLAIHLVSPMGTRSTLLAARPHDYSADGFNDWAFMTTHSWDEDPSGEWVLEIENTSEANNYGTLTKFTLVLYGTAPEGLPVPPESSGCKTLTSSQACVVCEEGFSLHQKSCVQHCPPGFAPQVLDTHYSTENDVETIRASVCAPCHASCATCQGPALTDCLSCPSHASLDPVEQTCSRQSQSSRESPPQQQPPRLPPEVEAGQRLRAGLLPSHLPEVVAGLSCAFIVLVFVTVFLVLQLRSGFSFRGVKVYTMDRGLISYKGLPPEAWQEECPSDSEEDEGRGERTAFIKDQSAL
# Assay: furin cleavage Z-score vs untreated control; higher = more cleavage, active = 3.5 or more, inactive = 1 or less, 8 variable residues between constant flanks
# Outline: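 Magnetic beads held 8-mer peptides by the N-terminus, each fused to a cDNA oligonucleotide, and purified furin was added for 7.5, 15 or 30 min. Released DNA was sequenced after PCR adapter tagging. The cleavage Z-score is the log count relative to furin-free reactions, lowess-adjusted and divided by median absolute deviation.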
# 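Also: purified furin at 1:10 enzyme:substrate in 50 mM HEPES pH 7.5.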
Sequence,furin cleavage Z-score (7.5 min),furin cleavage Z-score (15 min),furin cleavage Z-score (30 min)
B1,-1.1 (inactive),-0.681 (inactive),-1.54 (inactive)
B2,1.01,-0.806 (inactive),1.2
B3,1.61,-1.73 (inactive),0.551 (inactive)
B4,8.87 (active),9.48 (active),6.93 (active)
B5,8.19 (active),7.7 (active),6.47 (active)
B6,1.54,0.374 (inactive),-0.524 (inactive)
B7,-1.46 (inactive),-0.668 (inactive),0.259 (inactive)
B8,-0.625 (inactive),-0.427 (inactive),-0.526 (inactive)
B9,5.91 (active),8.42 (active),8.27 (active)
B10,6.17 (active),5.48 (active),5.53 (active)
B11,0.602 (inactive),-1.58 (inactive),-0.419 (inactive)
B12,0.631 (inactive),-0.524 (inactive),0.492 (inactive)
B13,11.3 (active),11.2 (active),10.4 (active)
B14,6.64 (active),6.76 (active),5.64 (active)
B15,0.331 (inactive),1.47,0.623 (inactive)
B16,11.4 (active),9.7 (active),7.37 (active)
B17,0.253 (inactive),0.918 (inactive),-1.14 (inactive)
B18,-0.0473 (inactive),1.28,-0.895 (inactive)
B19,0.602 (inactive),0.715 (inactive),0.322 (inactive)
B20,-0.109 (inactive),-0.365 (inactive),0.464 (inactive)
B21,-0.371 (inactive),-0.427 (inactive),-0.596 (inactive)
B22,-1.1 (inactive),-0.712 (inactive),-1.7 (inactive)
B23,5.02 (active),6.47 (active),5.66 (active)

Sequence,furin cleavage Z-score (7.5 min),furin cleavage Z-score (15 min),furin cleavage Z-score (30 min)
B24,8.02 (active),9.31 (active),10.8 (active)
B25,6.88 (active),8.08 (active),8.04 (active)
B26,6.15 (active),8.67 (active),10.9 (active)
B27,0.266 (inactive),-0.138 (inactive),-0.417 (inactive)
B28,1.1,0.551 (inactive),-0.217 (inactive)
B29,-0.36 (inactive),-0.916 (inactive),1.17
B30,-0.28 (inactive),-0.817 (inactive),-0.734 (inactive)
B31,2.58,3.76 (active),3.94 (active)
B32,2.12,3.53 (active),4 (active)
B33,13.6 (active),16.1 (active),9.49 (active)
B34,-0.161 (inactive),0.266 (inactive),0.111 (inactive)
B35,8.07 (active),9.73 (active),9.9 (active)
B36,-1.97 (inactive),-0.317 (inactive),-1.04 (inactive)
B37,-0.56 (inactive),-1.09 (inactive),-1.86 (inactive)
B38,0.301 (inactive),2.2,1.5
B39,1.45,1.12,-1.04 (inactive)
B40,-0.496 (inactive),-0.825 (inactive),0.0661 (inactive)
B41,-0.198 (inactive),-1.19 (inactive),-1.03 (inactive)
B42,-0.625 (inactive),-2.1 (inactive),-0.731 (inactive)
B43,6.75 (active),9.12 (active),10.1 (active)
B44,-0.54 (inactive),-1.02 (inactive),-1.63 (inactive)
B45,0.638 (inactive),-0.594 (inactive),1.3
